Measured values: PubChem BioAssay (Tox21)
Values without a mark were called inactive. Where a call stands in place of a potency, no number is given. Active and inactive are the calls of the source. Calls follow the shape of the full dose curve.

Target: Gonadotropin-releasing hormone receptor (Homo sapiens) (UniProt P30968)
Assay: Human gonadotropin-releasing hormone receptor (GnRHR) small molecule agonists, calcium flux assay in GnRHR-HEK293 cells (AID 1920063); also: nearly all actives have a fitted effect of over 35% in size
Conditions: calcium flux fluorescence, agonist mode; series mostly up to 57.6 µM
Source text: National Center for Advancing Translational Sciences [NCATS]
Division of Preclinical Innovation [DPI]
U.S. Environmental Protection Agency [EPA]
National Institutes of Environmental Health Sciences [NIEHS]
National Toxicology Program [NTP]
U.S. Food and Drug Administration [FDA]
Gonadotropin-releasing hormone receptor (GnRHR) is a G-protein-coupled receptor (GPCR) and acts (through phospholipase C) to increase intracellular inositol trisphosphate and then release intracellular calcium stores. Cell-based GnRHR-Hek293 calcium influx assay is using HEK293 cells that have been genetically engineered to express the human GnRHR, which activity can be measured by calcium signaling. A compound/drug can activate (agonist) GnRHR that can be monitored by levels of intracellular calcium.
GnRHR-HEK293 cells developed by Codex Corp contain human GnRHR reporter gene, which was stably integrated into HEK 293 cells. The compound activation can be detected by fluorescence intensity via calcium flux assay. This cell line has been used to screen the Tox21 10K compound library to identify GnRHR agonists.
GnRHR-Hek293 cells were dispensed at 1500cells/4uL/well in 1536-well black wall/clear bottom plates using a multidrop dispenser. After the assay plates were incubated at a 37 C/5% CO2 incubator for 18 hours, 4 uL of Calcium Dye Solution was added to each well. The plates were incubated at 37 C for 1 hour. For agonist mode, 23 nL of compounds dissolved in DMSO, positive controls or DMSO only was transferred to the assay plate by a pin tool station. The fluorescence intensity in the plates was measured using FDSS 7000EX kinetic plate reader with a filter set of Ex/Em=480/540 for 3 min at 1 sec intervals. Each test compound was measured at 15 concentrations and in triplicates.
Potency is read from the fitted curve at half-maximal effect.

Sequence of Gonadotropin-releasing hormone receptor (Homo sapiens) (P30968 whole entry, looked up): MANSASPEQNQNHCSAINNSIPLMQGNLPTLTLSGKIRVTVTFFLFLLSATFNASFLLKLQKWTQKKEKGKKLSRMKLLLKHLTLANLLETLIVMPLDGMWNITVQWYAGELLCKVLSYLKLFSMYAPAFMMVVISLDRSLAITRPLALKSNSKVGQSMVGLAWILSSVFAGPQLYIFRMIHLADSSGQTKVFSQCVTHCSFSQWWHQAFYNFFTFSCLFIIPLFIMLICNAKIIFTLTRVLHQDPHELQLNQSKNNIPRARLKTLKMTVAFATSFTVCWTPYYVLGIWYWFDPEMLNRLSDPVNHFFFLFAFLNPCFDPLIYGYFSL

Question: With `C[C@]12CCC(=O)C=C1CC[C@H]1[C@@H]3CC[C@](O)(C(=O)CO)[C@@]3(C)C[C@H](O)[C@@]12F` as the compound, how does the Potency read?
Answer: Its Potency is “inactive”.

Question: For `CC(C)(C)c1ccc(OCC2CO2)cc1` (stereo not given), which Potency is on record?
Answer: The Potency was “inactive”.

Question: Which Potency does the source give for `CCC(CC)CO` here?
Answer: Its Potency is “inactive”.

Question: Which Potency does the source give for `CC(C)O.CC(C)O.CCOC(=O)/C=C(\C)O.CCOC(=O)/C=C(\C)O.[Ti]` here?
Answer: Its Potency is “inactive”.

Question: For `CCCCC(CC)COC(=O)CCCCC(=O)OCc1ccccc1` (stereo not given), which Potency is on record?
Answer: Its Potency is “inactive”.

Question: With `O=C(c1ccc(F)cc1)C1CCN(CCn2c(=S)[nH]c3ccccc3c2=O)CC1` as the compound, how does the Potency read?
Answer: Its Potency is “inactive”.

Question: How did the Potency turn out when `Oc1cccc2c(O)cccc12` was run?
Answer: The Potency was “inactive”.

Question: How did the Potency turn out when `O=C(Nc1ccc2c(c1)Cc1ccccc1-2)C(F)(F)F` was run?
Answer: Its Potency is “inactive”.

Question: `CC(=O)Nc1cccc(N)c1` was tested. Which Potency did it give?
Answer: Its Potency is “inactive”.

Question: `O=[N+]([O-])c1cccc(C(F)(F)F)c1` was tested. Which Potency did it give?
Answer: Its Potency is “inactive”.

Question: For `C[C@H]1c2cccc(O)c2C(O)=C2C(=O)[C@]3(O)C(O)=C(C(N)=O)C(=O)[C@@H](N(C)C)[C@@H]3[C@@H](O)[C@@H]21`, which Potency is on record?
Answer: The Potency was “inactive”.

Question: How did the Potency turn out when `Nc1cccc([N+](=O)[O-])c1` was run?
Answer: The Potency was “inactive”.

Question: For `Nc1ccc([N+](=O)[O-])c(N)c1`, which Potency is on record?
Answer: Its Potency is “inactive”.

Question: With `O=C1c2ccccc2C(=O)c2c(Cl)cccc21` as the compound, how does the Potency read?
Answer: Its Potency is “inactive”.

Question: `Nc1ncn([C@H]2C[C@H](O)[C@@H](CO)O2)c(=O)n1` was tested. Which Potency did it give?
Answer: The Potency was “inactive”.

Question: For `CNC(C)=O`, which Potency is on record?
Answer: Its Potency is “inactive”.

Question: With `O=c1cc(-c2ccc(O)cc2)oc2cc(O)cc(O)c12` as the compound, how does the Potency read?
Answer: Its Potency is “inactive”.

Question: `CC(C)C(OC(=O)c1ccccc1)C(C)(C)COC(=O)c1ccccc1` (stereo not given) was tested. Which Potency did it give?
Answer: Its Potency is “inactive”.

Question: How did the Potency turn out when `N#Cc1nc(Cl)c(Cl)c(Cl)c1Cl` was run?
Answer: The Potency was “inactive”.

Question: For `CCOc1ccc(NC(C)=O)cc1N`, which Potency is on record?
Answer: Its Potency is “inactive”.

Question: `CC(C)CCOCc1ccccc1` was tested. Which Potency did it give?
Answer: The Potency was “inactive”.

Question: `CCCC(=O)Nc1ccc(OCC(O)CNC(C)C)c(C(C)=O)c1` (stereo not given) was tested. Which Potency did it give?
Answer: The Potency was “inactive”.

Question: For `COC(=O)c1ccc(C(=O)OC)c(C(=O)OC)c1`, which Potency is on record?
Answer: Its Potency is “inactive”.

Question: Which Potency does the source give for `O=C(Nc1cccc([N+](=O)[O-])c1)c1cc2ccccc2cc1O` here?
Answer: The Potency was “inactive”.

Question: For `c1ccc(Cc2ccccc2)cc1`, which Potency is on record?
Answer: The Potency was “inactive”.

Question: For `Cc1ccc(O)c(O)c1`, which Potency is on record?
Answer: The Potency was “inactive”.

Question: `O=C=NCC1CCCC(CN=C=O)C1` (stereo not given) was tested. Which Potency did it give?
Answer: The Potency was “inactive”.

Question: Which Potency does the source give for `O=C(O)c1ccc(S(=O)(=O)O)cc1C(=O)O` here?
Answer: The Potency was “inactive”.

Question: How did the Potency turn out when `CCc1cc(SCc2sc(-c3ccc(C(F)(F)F)cc3)nc2CN2CCN(c3ccc(OC)cc3)CC2)ccc1OCC(=O)O` was run?
Answer: The Potency was “inactive”.

Question: Which Potency does the source give for `CC(=O)NCCCS(=O)(=O)O` here?
Answer: Its Potency is 15 µM (active).

Question: `C=C1c2cccc(O)c2C(O)=C2C(=O)[C@]3(O)C(O)=C(C(N)=O)C(=O)[C@@H](N(C)C)[C@@H]3[C@@H](O)[C@H]12` was tested. Which Potency did it give?
Answer: The Potency was “inactive”.

Question: For `CCN1/C(=C/C=C/c2sc3ccccc3[n+]2CC)Sc2ccccc21`, which activity change is on record?
Answer: The activity change was -1.77% [at 11.8 µM, stronger effect = higher value].

Question: With `CC(C)(C)C1CCC(CC2=C(O)c3ccccc3C(=O)C2=O)CC1` (stereo not given) as the compound, how does the Potency read?
Answer: Its Potency is “inactive”.

Question: How did the Potency turn out when `COc1cc(/C=C/C(=O)CC(=O)/C=C/c2ccc(O)c(OC)c2)ccc1O` was run?
Answer: The Potency was 39.2 µM (active).

Question: `C=CC(=O)Nc1cc2c(Nc3ccc(F)c(Cl)c3)ncnc2cc1OCCCN1CCOCC1` was tested. Which Potency did it give?
Answer: The Potency was “inactive”.

Question: How did the Potency turn out when `CCCC(C)C(=O)O` (stereo not given) was run?
Answer: The Potency was “inactive”.

Question: For `O=CN(CCO)CCO`, which Potency is on record?
Answer: Its Potency is “inactive”.

Question: For `C#CC(O)C(CC)CCCC` (stereo not given), which Potency is on record?
Answer: Its Potency is “inactive”.

Question: `CC/C=C\CCOC(C)OCC` (stereo not given) was tested. Which Potency did it give?
Answer: The Potency was “inactive”.

Question: Which Potency does the source give for `CN(C)CCOc1ccccc1Cc1ccccc1` here?
Answer: Its Potency is “inactive”.
